Screening results deposited in PubChem BioAssay by several laboratories.
Only some compounds are listed: those with a hit (about 4.3% of all), similar ones and a draw of the others.
FAS-TE inh = FAS thioesterase (human) inhibition | P49327 | recombinant FAS-TE, OMFH fluorogenic substrate, fluorescence endpoint | inhibition, % at 15 µM | 360,000 compounds, 0.67% hits | AID 602261;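 active = compounds whose normalised, plate-corrected inhibition of enzyme fluorescence in the single-dose primary screen is 50% or more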
NadD inh = NadD (S. aureus) enzyme inhibition | purified NadD enzyme, colorimetric absorbance read-out | inhibition, % at 20 µM | 360,000 compounds, 0.78% hits; in the data active = inhibition above about 26%
rCAG binder = molecules binding r(CAG) RNA repeats. AID 651821. inhibition, % at 3 µM. r(CAG) RNA repeat, TO-PRO-1 dye displacement fluorescence. 370,000 compounds, 1.3% hits;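 active = inhibition above the plate cutoff, the mean of all test compounds on that plate plus 3 SD, cut at about 35% in these data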;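 also: higher means more dye released from RNA so lower well fluorescence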
NR3A LBD binder = modulates the human NR3A ligand-binding domain; NR3A LBD differential scanning fluorimetry, Tm shift; 0% = protein alone, 100% = glycine-bound protein; Tm shift relative to glycine control, % at 25 µM; 340,000 compounds, 2.5% hits; AID 1259313;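 active = melting temperature shift of at least 10% of the positive control shift, at one fixed dose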
rCAG bind conf = r(CAG) RNA repeat binding, confirmation; 4,300 compounds, 70% hits; AID 652065; inhibition, % at 3 µM; shares compounds with rCAG binder; TO-PRO-1 dye displacement fluorescence;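 active = inhibition above a per-plate cutoff, the mean inhibition of sample wells plus 3 SD, cut at about 35% in these data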;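 also: loss of TO-PRO-1 fluorescence as compound displaces dye from 1x1 AA loop RNA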
dCAG dye counter = DNA CAG dye complex inhibition counter-screen; shares compounds with rCAG binder; d(CAG) DNA oligo TO-PRO-1 dye displacement, fluorescence; inhibition, % at 3 µM; 4,300 compounds, 94% hits; AID 652068;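 active = inhibition above its plate's cutoff, the mean test-well inhibition plus 3 SD, cut at about 4.8% in these data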;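 also: hits displace the dye from DNA and so lower well fluorescence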
Each line names hits and unclear results; the compound was inactive in the other large screens (follow-up assays come after a bar, where shown).

O=[N+]([O-])c1ccc(N/N=C/c2cccc(O)c2O)c(S(=O)(=O)N2CCOCC2)c1	rCAG binder 35, NR3A LBD binder 30 | rCAG bind conf inactive | dCAG dye counter 18
CCCc1c(Cc2cccc(F)c2)ncn1CCc1ccccc1OC	none (no result: FAS-TE inh, NadD inh, NR3A LBD binder)
COc1ccc([C@@H]2CC=C(C(=O)O)[C@H](c3ccc(Cl)cc3)N2S(=O)(=O)c2ccccc2C)cc1	rCAG binder 47.2 | rCAG bind conf 60.0 | dCAG dye counter 24.7
COc1ccc(C(=O)Nc2ccc3c(c2)OCCO3)cc1Br	none
COc1cc(-c2nc3c4ccccc4nc(=S)n3[nH]2)cc(OC)c1OC	none
CCCCC(=O)Nc1ccc(C(=O)NNC(=O)c2ccc(C)c(Br)c2)cc1	none
COC12CC(=O)C(C(C)=O)=C(O)C1(C)c1c(O)c(C)c(O)c(C(C)=O)c1O2 (configuration not stated)	rCAG binder 54.8 (no result: NR3A LBD binder) | rCAG bind conf 67.4 | dCAG dye counter 30.3
COc1ccc(-c2nnc(SCC(=O)Nc3ccc4cn[nH]c4c3)n2Cc2ccco2)cc1	none (no result: FAS-TE inh, NadD inh, NR3A LBD binder)
O=C(Nc1ccc(C(=O)O)cc1)/C(=C\c1ccco1)NC(=O)c1ccccc1Cl	rCAG binder 43 | rCAG bind conf inactive | dCAG dye counter inactive
O=C(NCC1CCCO1)c1ccc([N+](=O)[O-])s1 (configuration not stated)	rCAG binder 36 | rCAG bind conf inactive | dCAG dye counter inactive
COC(=O)[C@@H](Cc1ccc(O)cc1)NC(=O)[C@H]1O[C@@H](n2cnc3c(=O)[nH]c(N)nc32)[C@H](O)[C@@H]1O	none (no result: FAS-TE inh, NadD inh, NR3A LBD binder)
O=c1oc2c(-c3ccc([N+](=O)[O-])cc3)cc(O)cc2s1	rCAG binder 40 | rCAG bind conf inactive | dCAG dye counter 7.7
C=CCN=C1NC(c2cccc(F)c2)C(C(=O)OC)=C(C)N1Cc1ccccc1C(F)(F)F (configuration not stated)	none (no result: FAS-TE inh, NadD inh, NR3A LBD binder)
CCCc1cc(=O)[nH]c(Nc2ccc(Cl)cc2)n1	rCAG binder 41 | rCAG bind conf inactive | dCAG dye counter 10
Cc1oc2cc3oc(=O)c(CC(=O)O)c(C)c3cc2c1-c1ccccc1	rCAG binder 46.6 | rCAG bind conf 39.2 | dCAG dye counter 11.3
Cc1ccc(Cl)cc1N1CCN(C(=O)Cc2c(C(=O)O)[nH]c3ccc(Cl)cc23)CC1	rCAG binder 74 | rCAG bind conf 84 | dCAG dye counter 55
O=C(COc1ccc2c(c1)oc(=O)c1ccccc12)NC(Cc1ccc(Cl)cc1)C(=O)O (configuration not stated)	rCAG binder 55.9 | rCAG bind conf 56.2 | dCAG dye counter 18.8
COC(=O)[C@]12CCCCC=C1N(Cc1ccc(OC)cc1)C(=O)[C@@H]2CC(=O)NCc1cccs1	none (no result: FAS-TE inh, NadD inh, NR3A LBD binder)
CN1CCN(S(=O)(=O)c2cccc(C(=O)Nc3sc4c(c3-c3nc5ccccc5[nH]3)CCCC4)c2)CC1	rCAG binder 38 | rCAG bind conf inactive | dCAG dye counter 20
O=S(=O)(c1cc(O)ccc1O)c1cccc2c(S(=O)(=O)c3cc(O)ccc3O)cccc12	rCAG binder 43 | rCAG bind conf 36 | dCAG dye counter 24
Cc1ccc(S(=O)(=O)N2[C@@H](c3ccccc3)C(C(=O)O)=CC[C@H]2c2ccc3c(c2)OCO3)cc1	rCAG binder 54 | rCAG bind conf 43 | dCAG dye counter 11
C[C@@H]1C(c2ccccc2)=NN(c2ccc(Br)cc2)[C@H]1C(=O)N1CCOC1=O	none
Cc1c(CC(=O)O)c(=O)oc2cc(OCc3ccc(Cl)cc3)ccc12	rCAG binder 38.1 | rCAG bind conf inactive | dCAG dye counter 6.9
CC1(C)CCC(C)(C)c2cc(NC(=O)c3ccc(C(=O)O)cc3)ccc21	rCAG binder 53.4 (no result: FAS-TE inh, NadD inh, NR3A LBD binder) | rCAG bind conf 36.3 | dCAG dye counter 7.5
COc1ccc([C@@H]2CC=C(C(=O)O)[C@H](c3ccc(Br)cc3)N2S(=O)(=O)c2ccccc2C)cc1	rCAG binder 76.8 | rCAG bind conf 75.5 | dCAG dye counter 39.9
O=C(O)c1cc(-c2ccc(Cl)c(Cl)c2)n(-c2ccccc2)n1	rCAG binder 41.1 (no result: NR3A LBD binder) | rCAG bind conf inactive | dCAG dye counter inactive
COc1ccc(/C=C2\CC3(OC(=O)C4CCCCC4)CCCN2C3)cc1 (configuration not stated)	none (no result: FAS-TE inh, NadD inh, NR3A LBD binder)
CC12CCC(C(=O)NCc3ccccc3)(OC1=O)C2(C)C (configuration not stated)	none
O=C(c1cc(C(=O)N2CCOCC2)c2nc3ccccc3n2c1)c1cc(Cl)cc(Cl)c1O	rCAG binder 46 | rCAG bind conf 44 | dCAG dye counter 12
Cc1ccccc1S(=O)(=O)N1C(c2ccc(Cl)c(Cl)c2)CC=C(C(=O)O)C1c1cccc(Br)c1 (configuration not stated)	rCAG binder 85.6 (no result: FAS-TE inh, NadD inh, NR3A LBD binder) | rCAG bind conf 85.4 | dCAG dye counter 57.4
Cc1ccc(NC(=O)CN(C)C(=O)c2ccc(NS(=O)(=O)c3cccc([N+](=O)[O-])c3)cc2)cc1	none
COc1ccc(NC(=O)Cn2nnc(C(=O)NCc3cccs3)c2N)cc1OC	none
COCc1cn(-c2cccc(-c3noc4c3C(=O)N(CC(=O)N3CCOCC3)CC4)c2)nn1	none (no result: FAS-TE inh, NadD inh, NR3A LBD binder)
CC(=O)NS(=O)(=O)c1ccc(NC(=O)c2cccc(S(=O)(=O)N3CCc4ccccc43)c2)cc1	rCAG binder 42 | rCAG bind conf 40 | dCAG dye counter 13
COc1cc(/C=C2/C(C)=C(C#N)c3nc(N)c(C#N)c(C)c32)ccc1OCC(=O)O	rCAG binder 42.4 (no result: FAS-TE inh, NadD inh) | rCAG bind conf 40.5 | dCAG dye counter 17.3
COC(=O)[C@]12C[C@H](CC(=O)NCC3CCCCC3)C(=O)N(CCc3ccc(OC)c(OC)c3)C1=C[C@H](COCc1ccccc1)O[C@@H]2C	none (no result: FAS-TE inh, NadD inh, NR3A LBD binder)
Cc1c(C(=O)N(C)C)sc(NC(=O)c2cc([N+](=O)[O-])cc([N+](=O)[O-])c2)c1C#N	rCAG binder 56 | rCAG bind conf 37 | dCAG dye counter 9.9
COc1ccc(Nc2nc3ccccc3nc2NS(=O)(=O)c2cccs2)c(OC)c1	none
O=C(Nc1ccccc1C(F)(F)F)OCCCN1CCC2(CCC(c3ccccc3)CC2)C1=O (configuration not stated)	none (no result: FAS-TE inh, NadD inh, NR3A LBD binder)
Cc1cc(/C=C2\C(=N)N3N=C(CC(=O)N4CCOCC4)SC3=NC2=O)c(C)n1-c1ccccc1	none
COc1ccc2c(c1)[C@@H](NC(=O)c1ccncc1)[C@@H]1Cc3ccccc3[C@H]21	none (no result: FAS-TE inh, NadD inh, NR3A LBD binder)
Cc1ccc(S(=O)(=O)/N=C2\C=C(NS(=O)(=O)c3ccccc3)C(=O)c3ccccc32)cc1	rCAG binder 40 | rCAG bind conf 84 | dCAG dye counter 51
O=C(Nc1ccc(S(=O)(=O)Nc2nccs2)cc1)c1ccc(S(=O)(=O)N2CCOCC2)cc1	none
Cc1c(Cc2ccccc2)c(=O)oc2cc(OCc3nn[nH]n3)ccc12	rCAG binder 38.3 | rCAG bind conf 35.6 | dCAG dye counter 9.1
CCOC(=O)N1CCN(C(=O)C[C@H]2C[C@@]3(C(=O)OC)C(=C[C@H](C(C)(C)C)O[C@@H]3C)N(Cc3cccc4ccccc34)C2=O)CC1	none (no result: FAS-TE inh, NadD inh, NR3A LBD binder)
CCN1/C(=C/c2ccc3cc(C)ccc3[n+]2CC)Sc2cc(C)ccc21	none
